# Assay results from ChEMBL document CHEMBL3988442, “University of Dundee, Small-Polar-MMV Screening Library” (2021).
# Hit rate of the full screen: of about 66,000 compounds, about 960 (1.5%) showed an effect of 50% or more. Shown is part of a subset that was picked to be rich in strong results.
# Tested on: Trypanosoma brucei
# Experiment: Trypanosoma brucei 72 hour study
# Type: functional, organism-based
# Parameters: scale not given: in the data most compounds retested in dose-response had high values
smiles,measurement,setting,value
CS(=O)(=O)c1ccccc1NCc1ccc(Cn2ccnc2)cc1,Percent Effect,"30 µM, 30.03 µM",-15.33%
CN(Cc1ccccn1)C1CC2(CCN(Cc3cccnc3)CC2)C1.O=C(O)C(F)(F)F.O=C(O)C(F)(F)F.O=C(O)C(F)(F)F,Percent Effect,"30 µM, 30.03 µM",-16.66%
CNCc1ccc(OCc2ccc3c(c2)OCCO3)cc1.Cl,Percent Effect,"30 µM, 30.03 µM",-35.77%
CCNCc1ccc(OCc2ccc3c(c2)OCCO3)cc1.Cl,Percent Effect,"30 µM, 30.03 µM",-18.34%
CCCNCc1ccc(OCc2ccc3c(c2)OCCO3)cc1.Cl,Percent Effect,"30 µM, 30.03 µM",56.18%
Cc1c(C(=O)N2CCCC(n3cccn3)C2)nnn1-c1ccccc1 (stereo not given),Percent Effect,10 µM,-41.06%
same,Percent Effect,"30.3 µM, […]",-3.586%
CNC(=O)CN1CCCC12CCN(Cc1c[nH]cn1)CC2.O=C(O)C(F)(F)F.O=C(O)C(F)(F)F,Percent Effect,"30 µM, 30.03 µM",-41.63%
Cc1ccc(-c2ccc(CC3NCCN(C)C3=O)cc2)cc1.Cl (stereo not given),Percent Effect,"30.3 µM, […]",-13.76%
Cl.c1cnc2c(c1)cc([C@@H]1CCCO1)n2CCN1CCOCC1,Percent Effect,"30.3 µM, […]",-1.684%
CC1(C)CC(N(Cc2ccccc2)Cc2cccnc2)CC(C)(C)N1.O=C(O)CC(O)(CC(=O)O)C(=O)O,Percent Effect,"30.3 µM, […]",27.73%
CN1CCN([C@@H]2CCN(CC3=Cc4cc(Cl)ccc4OC3)C[C@H]2O)CC1,Percent Effect,"30.3 µM, […]",22.23%
CCN(Cc1c(F)cccc1Cl)c1cc(C2CCNCC2)nc(C)n1,Percent Effect,"30 µM, 30.03 µM",88.22%
CC[C@H](C)[C@H](N)C(=O)N1CC(=O)c2sc(Nc3ccc(F)cc3)nc2C1,Percent Effect,"30.3 µM, […]",54.3%
COC(=O)[C@H](CCSC)NC(=O)Cn1ccc2c(Cl)cccc21,Percent Effect,"30 µM, 30.03 µM",-28.3%
CC(CNCc1ccc(Cl)cc1)Oc1ccccn1.Cl (stereo not given),Percent Effect,"30 µM, 30.03 µM",-4.288%
CCc1cc(CNC(=O)c2cc(NC(=O)C(C)C)ccc2Cl)[nH]n1,Percent Effect,"30.3 µM, […]",61.59%
O=C(O)C(F)(F)F.O=C(O)C(F)(F)F.O=C(O)C(F)(F)F.OCCN1CCC2(CC1)CC(NCc1ccccn1)c1ccccc1O2 (stereo not given),Percent Effect,"30 µM, 30.03 µM",-31.61%
COc1ccccc1CC1CCCN(CCN2CCOC2=O)C1 (stereo not given),Percent Effect,"30.3 µM, […]",99.68%
Cc1nc(-c2ncc(C(=O)NCCNc3ncccc3C)c(O)n2)cs1,Percent Effect,"30 µM, 30.03 µM",-1.041%
CNCC(=O)Nc1ccc(-c2cnc(NCCS(C)(=O)=O)nc2)cc1,Percent Effect,"30.3 µM, […]",-12.7%
CN(Cc1cccnc1)C1COC2(CCN(Cc3nccs3)CC2)C1.O=C(O)C(F)(F)F.O=C(O)C(F)(F)F.O=C(O)C(F)(F)F (stereo not given),Percent Effect,"30.3 µM, […]",-7.601%
Cl.c1cc(CNc2cnc(C3CCCN3)cn2)ccn1 (stereo not given),Percent Effect,"30.3 µM, […]",-6.296%
COc1ccc(Cl)cc1C(C(=O)O)N1CCSCC1 (stereo not given),Percent Effect,"30.3 µM, […]",-71.2%
COc1cccc(NC(=O)N(CCO)Cc2ccsc2)c1,Percent Effect,"30 µM, 30.03 µM",51.17%
O=C(CN1C[C@H]2C[C@H](OCc3ccccc3)C[C@H]2C1)N1CCOCC1,Percent Effect,"30.3 µM, […]",-15.88%
CC(C)N(C)Cc1cnc2n1CCN(CCc1ccccc1)C2.O=C(O)C(F)(F)F.O=C(O)C(F)(F)F,Percent Effect,"30 µM, 30.03 µM",55.49%
CCOCC1CN(C(=O)c2cnoc2C)Cc2cnn(C)c21.O=C(O)C(F)(F)F (stereo not given),Percent Effect,"30.3 µM, […]",-5.791%
Cc1c(-c2cc(C(F)(F)F)nc(N3CCC(N)CC3)n2)cnn1C,Percent Effect,"30.3 µM, […]",47.45%
NCC(c1ccccc1)N1CCc2sccc2C1 (stereo not given),Percent Effect,"30 µM, 30.03 µM",35.83%
O=C(CC1CC1)N1CCC2(CC1)CN(c1ncc(F)cn1)CCO2,Percent Effect,"30.3 µM, […]",-27.29%
COc1ccc(-c2cc(C3CCNCC3)nc(C)n2)cc1.Cl,Percent Effect,"30.3 µM, […]",0.4357%
CC(NC(=O)NCCCN1CCCCCC1=O)c1nncn1C (stereo not given),Percent Effect,"30.3 µM, […]",-29.33%
O=C(Nc1ccccc1)N1C(CN2CCOCC2)[C@]2(O)CC[C@H]1CC2 (stereo not given in full),Percent Effect,"30.3 µM, […]",6.609%
Cc1nc(N(C)C)nc(C)c1NC(=O)c1ccccc1F,Percent Effect,"30 µM, 30.03 µM",-23.68%
Cc1ncoc1C(=O)N1CCn2c(COCC3CC3)cnc2C1C (stereo not given),Percent Effect,"30.3 µM, […]",10.54%
CN(C)c1cccc(C2CCCN2Cc2nnnn2C2CC2)c1 (stereo not given),Percent Effect,"30 µM, 30.03 µM",-5.59%
COCCn1ccc2cc(NC(=O)COC)ccc21,Percent Effect,"30 µM, 30.03 µM",51.21%
Cc1nc(Nc2cnccn2)cc(C2CCCN2)n1.Cl (stereo not given),Percent Effect,"30.3 µM, […]",-13.8%
Cc1nn(C)c2nc(-c3ccccn3)nc(NC[C@@H]3CCCO3)c12,Percent Effect,"30 µM, 30.03 µM",-82.13%
Cc1nc(-c2cc(C(=O)NCCN3CCOCC3)c3ccccn23)cs1.O=C(O)C(F)(F)F,Percent Effect,"30 µM, 30.03 µM",-1.462%
CC(C)CN1CCC(NC(=O)c2ccc(F)cc2Cl)CC1,Percent Effect,"30 µM, 30.03 µM",-22.52%
CC1CN(C)c2ccccc2CN1CCn1cncn1 (stereo not given),Percent Effect,"30 µM, 30.03 µM",-41.9%
COc1ccc(C2(NCc3c(C)nc4c(C)cccn34)CCCC2)cc1.O=C(O)CC(O)(CC(=O)O)C(=O)O,Percent Effect,"30.3 µM, […]",-8.607%
CC(C)C1CN(c2cccc(C#N)n2)CCCN1Cc1ccc(F)cc1 (stereo not given),Percent Effect,"30.3 µM, […]",99.78%
Cn1ncc2c(N3CCN4CCCCC4C3)nc(C3CCCC3)nc21 (stereo not given),Percent Effect,"30 µM, 30.03 µM",-37.34%
Cn1ccnc1C(=O)NCc1cnc2n1CCN(CC1CC1)CC2.O=C(O)C(F)(F)F.O=C(O)C(F)(F)F,Percent Effect,"30.3 µM, […]",-46.77%
CN1CC[C@]2(CN(CC3CCOC3)C[C@H]2c2ccccc2)C1=O.O=C(O)C(F)(F)F (stereo not given in full),Percent Effect,"30.3 µM, […]",-23.92%
COc1ccc(-c2nc3c([nH]2)CCCNC3=O)cc1OC,Percent Effect,"30 µM, 30.03 µM",-51.91%
CCc1cc(=O)[nH]c(-n2nc(C3CC3)cc2NC(=O)C2CC2)n1,Percent Effect,"30 µM, 30.03 µM",97.36%
COc1ncc(CN(CCCN2CCOCC2)Cc2ccc(C)o2)cn1.O=C(O)CC(O)(CC(=O)O)C(=O)O,Percent Effect,"30.3 µM, […]",-12.51%
CN1CCN(C(=O)C2CCN(c3cccnn3)CC2)CC1,Percent Effect,"30.3 µM, […]",-20.3%
Cc1cnn(CCC(=O)N2CCN(C(=O)C(C)C)[C@@H]3CS(=O)(=O)C[C@@H]32)c1,Percent Effect,"30 µM, 30.03 µM",31%
O=C(O)C(F)(F)F.O=C(c1ccccc1)N1C[C@H]2CCC[C@@]2(COCc2ccncc2)C1,Percent Effect,"30 µM, 30.03 µM",-75.85%
CN(CC1COc2ccccc2O1)C(=O)c1ccc(-c2cn[nH]c2)nc1 (stereo not given),Percent Effect,"30 µM, 30.03 µM",34.02%
COCC(=O)N1CCN(Cc2cc(-c3ccncc3)nn2C)CC1,Percent Effect,"30.3 µM, […]",-0.9188%
O=C(O)C(F)(F)F.O=C1COC2(CCN(Cc3ccoc3)CC2)CN1c1ccccc1,Percent Effect,"30 µM, 30.03 µM",-9.648%
CC(O)CN(C)c1cc(C(F)(F)F)nc(-c2cccnc2)n1 (stereo not given),Percent Effect,"30 µM, 30.03 µM",14.71%
Cn1nc(CN2CCC(c3ccncc3)CC2)c2c(Cl)cccc21,Percent Effect,"30.3 µM, […]",31.87%
CC(C)(C)OC(=O)NCCc1csc(N2CCCC2)n1,Percent Effect,"30 µM, 30.03 µM",63.65%
Cn1ccnc1C(=O)N[C@@H]1CN(CC2CCOCC2)[C@@H]2CCCO[C@@H]21.O=C(O)C(F)(F)F,Percent Effect,"30.3 µM, […]",-79.05%
CC(C)(C)NC(=O)CN1CCNCC1.Cl.Cl,Percent Effect,"30 µM, 30.03 µM",-49.47%
COc1ccc(F)c(-c2ncccc2C(=O)N2C[C@H]3CC[C@@H]2C3)c1,Percent Effect,"30 µM, 30.03 µM",-6.323%
C=Cc1ccc(CN2CCCC3(CNC(=O)c4ccccc4O3)C2)cc1 (stereo not given),Percent Effect,"30.3 µM, […]",79.56%
O=C(CN1CC(c2nc(C3CC3)no2)C1)N1CCOCC1.O=C(O)C(=O)O,Percent Effect,"30 µM, 30.03 µM",47.84%
Cn1ccnc1CN1CCC(F)(F)C2(CCN(c3cccnc3)C2)C1.O=C(O)C(F)(F)F.O=C(O)C(F)(F)F (stereo not given),Percent Effect,"30.3 µM, […]",-58.8%
COC(=O)CCc1c(C)nc2cc(O)nn2c1C,Percent Effect,"30 µM, 30.03 µM",37.13%
O=C1CC2(CCN(Cc3ccoc3)CC2)CN1Cc1cc(F)cc(F)c1,Percent Effect,"30 µM, 30.03 µM",-15.51%
O=C(Cn1ccc2ccccc21)Nc1cc(N2CCCC2)ncn1,Percent Effect,"30.3 µM, […]",1.206%
CC(C)Oc1ncc(C(=O)N2CCC(N(C)C)CC2)cc1Cl,Percent Effect,"30.3 µM, […]",99.1%
COCCO[C@H]1CCN(C(=O)NC2CC2)[C@H]1Cc1cnn(C)c1,Percent Effect,"30 µM, 30.03 µM",-38.19%
Cc1ccc(NC(=O)c2cc(S(=O)(=O)N3CCCCC3)c[nH]2)cc1F,Percent Effect,"30 µM, 30.03 µM",-33.42%
N#Cc1ccc(N2CCCC3(CCN(c4cccnc4)CC3)C2)cc1.O=C(O)C(F)(F)F,Percent Effect,"30.3 µM, […]",65.08%
COc1cccc(CNC(=O)CCC2=Nc3ccccc3S(=O)(=O)N2)c1,Percent Effect,"30.3 µM, […]",9.218%
N#Cc1cn(C2CC2)c(=O)n(Cc2cc(-c3cccs3)on2)c1=O,Percent Effect,"30.3 µM, […]",-130.2%
Cc1ccccc1SC1CCN(C(=O)C2CNCC(=O)N2)CC1 (stereo not given),Percent Effect,"30.3 µM, […]",6.741%
CSCc1cc(F)ccc1CNC(=O)N1CCC(CO)CC1,Percent Effect,"30 µM, 30.03 µM",-59.11%
Cc1ccccc1N1CCN(c2nc(N(C)C)nc3c2CCNC3)CC1,Percent Effect,"30 µM, 30.03 µM",-31.91%
COc1cccc(N2Cc3nc(=O)n(C(C)C)n3C2=O)c1,Percent Effect,"30 µM, 30.03 µM",-40.88%
Cc1cc(CN2CCC(c3nccn3C(C)C)CC2)ccc1F,Percent Effect,"30 µM, 30.03 µM",-24.52%
CCN1CCN2CCCN(S(=O)(=O)c3ccc(S(C)(=O)=O)cc3)C2C1=O (stereo not given),Percent Effect,"30.3 µM, […]",30.28%
CCCN1C[C@H](NC(=O)c2ccccc2F)[C@@H](c2ccc(OC)cc2)C1,Percent Effect,"30.3 µM, […]",-8.438%
COC1CCN(C(=O)Cc2csc(-c3ncccn3)n2)CC1,Percent Effect,"30 µM, 30.03 µM",9.896%
c1ccc(-c2nnc3sc(CCN4CCCC4)nn23)cc1,Percent Effect,"30 µM, 30.03 µM",-48.79%
O=C(COCC(F)(F)F)NS(=O)(=O)c1ccc2c(c1)OCCCO2,Percent Effect,"30.3 µM, […]",-2.455%
